Assay results taken from PubChem BioAssay (NCI).
Compounds without any hit were thinned out: in the full panel of roughly 83,000, 20% have a hit.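 Single-dose data. Exposure time 48 hours. Values below 10 considered active.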 Activity calls are given as the source filed them.

Columns and labels:
Test in all cases: NCI-60 one-dose screen, 48 h (100 = growth as untreated, 0 = no growth, -100 = all killed)
Conditions in all cases: 10 µM unless noted
NCI-H23 lung = test system: NCI-H23 lung
NCI-H226 lung = test system: NCI-H226 lung
NCI-H322M lung = test system: NCI-H322M lung
HOP-62 NSCLC = test system: HOP-62 NSCLC
NCI-H460 lung = test system: NCI-H460 lung
HOP-92 NSCLC = test system: HOP-92 NSCLC
NCI-H522 lung = test system: NCI-H522 lung
A549/ATCC NSCLC = test system: A549/ATCC NSCLC
786-0 renal = test system: 786-0 renal
COLO 205 colon = test system: COLO 205 colon
DU-145 prostate = test system: DU-145 prostate
K-562 leukemia = test system: K-562 leukemia
MALME-3M melanoma = test system: MALME-3M melanoma
MDA-MB-231 breast = test system: MDA-MB-231 breast
RXF 393 renal = test system: RXF 393 renal
SF-268 CNS = test system: SF-268 CNS
SF-295 CNS = test system: SF-295 CNS
SF-539 CNS = test system: SF-539 CNS
UACC-257 melanoma = test system: UACC-257 melanoma
M14 melanoma = test system: M14 melanoma

Measured: growth

O=C(O)/C(=C/c1ccc(O)cc1)c1ccccc1
inactive: NCI-H23 lung 93.9% | NCI-H226 lung 100% | NCI-H322M lung 100% | HOP-62 NSCLC 88.8% | NCI-H460 lung 108% | HOP-92 NSCLC 83.1% | NCI-H522 lung 95% | A549/ATCC NSCLC 93% | 786-0 renal 92.2% | COLO 205 colon 120% | DU-145 prostate 97.9% | K-562 leukemia 104% | MALME-3M melanoma 94.5% | MDA-MB-231 breast 103% | RXF 393 renal 70.6% | SF-268 CNS 95.8% | SF-295 CNS 105% | SF-539 CNS 122% | UACC-257 melanoma 90.3% | M14 melanoma 97.5%

Cc1cc2nc3c4cc(O)ccc4n(CCN(C)C)c3nc2cc1C
inactive: HOP-92 NSCLC 21.1%
active: NCI-H23 lung -35.3% | NCI-H226 lung -24.6% | NCI-H322M lung -11% | HOP-62 NSCLC 3.06% | NCI-H460 lung 3.73% | NCI-H522 lung -13.5% | A549/ATCC NSCLC -32.7% | 786-0 renal 5.67% | COLO 205 colon -40.6% | DU-145 prostate 6.38% | K-562 leukemia 7.53% | MALME-3M melanoma -61.6% | MDA-MB-231 breast -5.62% | RXF 393 renal -54% | SF-268 CNS 9.22% | SF-295 CNS -19.8% | SF-539 CNS -13.1% | UACC-257 melanoma -15.1% | M14 melanoma -33.7%

Cc1cc(N(CCCNc2ccnc3cc(Cl)ccc23)Cc2ccco2)nc(N2CCOCC2)n1
inactive: NCI-H23 lung 52.8% | NCI-H226 lung 82.7% | NCI-H322M lung 72.6% | HOP-62 NSCLC 64.4% | NCI-H460 lung 64.8% | HOP-92 NSCLC 51.8% | NCI-H522 lung 90.5% | A549/ATCC NSCLC 83.1% | 786-0 renal 68% | COLO 205 colon 56.7% | DU-145 prostate 74.7% | K-562 leukemia 26.9% | MALME-3M melanoma 92.8% | MDA-MB-231 breast 58.5% | RXF 393 renal 71% | SF-268 CNS 77.7% | SF-295 CNS 62.7% | SF-539 CNS 51.1% | UACC-257 melanoma 106% | M14 melanoma 72.5%

Cc1cccc(C)c1NCc1nc(-c2ccccc2)n[nH]1
inactive: NCI-H23 lung 97.9% | NCI-H226 lung 112% | NCI-H322M lung 95.4% | HOP-62 NSCLC 100% | NCI-H460 lung 107% | HOP-92 NSCLC 101% | NCI-H522 lung 94.5% | A549/ATCC NSCLC 101% | 786-0 renal 95.6% | COLO 205 colon 106% | DU-145 prostate 106% | K-562 leukemia 100% | MALME-3M melanoma 98.6% | MDA-MB-231 breast 103% | RXF 393 renal 121% | SF-268 CNS 101% | SF-295 CNS 98.1% | SF-539 CNS 93.2% | UACC-257 melanoma 100% | M14 melanoma 97.9%

Cc1ccc(-c2nc([P+](c3ccccc3)(c3ccccc3)c3ccccc3)c(N3CCOCC3)o2)cc1
active: NCI-H23 lung -9.72% | NCI-H226 lung -2.72% | NCI-H322M lung 7.88% | HOP-62 NSCLC -41.5% | NCI-H460 lung 3.34% | HOP-92 NSCLC -28.7% | NCI-H522 lung 0.415% | A549/ATCC NSCLC 9.89% | COLO 205 colon -70% | K-562 leukemia 4.64% | MALME-3M melanoma -18.8% | MDA-MB-231 breast -0.628% | RXF 393 renal -1.34% | SF-295 CNS -10.3% | UACC-257 melanoma -4.98% | M14 melanoma 0.413%
inactive: 786-0 renal 15.9% | DU-145 prostate 12.9% | SF-268 CNS 12.5% | SF-539 CNS 19.3%

N#Cc1c(-c2ccco2)nc2c(c(-c3ccccc3)nn2-c2ccccc2)c1-c1ccc(O)cc1
active: HOP-62 NSCLC -50% | COLO 205 colon 3.62%
inactive: NCI-H23 lung 99.7% | NCI-H226 lung 73.3% | NCI-H322M lung 81.9% | NCI-H460 lung 49.8% | HOP-92 NSCLC 76.1% | NCI-H522 lung 19.3% | A549/ATCC NSCLC 46.9% | 786-0 renal 59.1% | DU-145 prostate 75.8% | K-562 leukemia 15.7% | MALME-3M melanoma 35% | MDA-MB-231 breast 82.4% | RXF 393 renal 101% | SF-268 CNS 67.6% | SF-295 CNS 66.6% | SF-539 CNS 82.5% | UACC-257 melanoma 60.6% | M14 melanoma 65.6%

CC(=O)c1c(C)[nH]c(-c2nc3ccc(N4CCN(C)CC4)cc3[nH]2)c1-c1ccc(OCC2CCOCC2)cc1
inactive: NCI-H23 lung 36.6% | NCI-H226 lung 44.4% | NCI-H322M lung 41.1% | HOP-62 NSCLC 24.7% | NCI-H460 lung 49.6% | HOP-92 NSCLC 37% | NCI-H522 lung 37.6% | A549/ATCC NSCLC 33.2% | 786-0 renal 35.6% | DU-145 prostate 63.4% | K-562 leukemia 22.4% | MALME-3M melanoma 20.7% | MDA-MB-231 breast 37.4% | RXF 393 renal 31.1% | SF-268 CNS 54.3% | SF-295 CNS 43.3% | SF-539 CNS 40.2% | UACC-257 melanoma 30.8% | M14 melanoma 34.5%
active: COLO 205 colon 3.57%

CN(C)c1cccc2[nH]c(-c3[nH]ncc3Nc3ccnc(N)n3)nc12
active: NCI-H23 lung -45.1% | NCI-H226 lung -26.6% | NCI-H322M lung -13.6% | HOP-62 NSCLC -19.6% | NCI-H460 lung -32.7% | HOP-92 NSCLC -11.3% | NCI-H522 lung -24.6% | A549/ATCC NSCLC -7.09% | 786-0 renal -58% | COLO 205 colon -64% | DU-145 prostate -5.08% | K-562 leukemia 3.38% | MALME-3M melanoma -79% | MDA-MB-231 breast -18.8% | RXF 393 renal -86.3% | SF-268 CNS -25.3% | SF-295 CNS -41.5% | SF-539 CNS -83.8% | UACC-257 melanoma -65.8% | M14 melanoma -79.9%

COc1ccc(-c2cc(-c3cccs3)n(N=O)c(=O)c2C#N)cc1
inactive: NCI-H23 lung 89.1% | NCI-H226 lung 99.8% | NCI-H322M lung 106% | HOP-62 NSCLC 93.8% | NCI-H460 lung 102% | HOP-92 NSCLC 63.8% | NCI-H522 lung 93% | A549/ATCC NSCLC 100% | 786-0 renal 93.5% | COLO 205 colon 119% | DU-145 prostate 119% | K-562 leukemia 34.3% | MALME-3M melanoma 127% | MDA-MB-231 breast 100% | RXF 393 renal 96.3% | SF-268 CNS 110% | SF-295 CNS 102% | SF-539 CNS 96.5% | UACC-257 melanoma 101% | M14 melanoma 116%

CC(C)(C)n1cc(-c2ccnc(NCCCNS(=O)(=O)c3ccc(Cl)cc3)c2)c(-c2cccc(F)c2)n1
inactive: NCI-H23 lung 70.9% | NCI-H226 lung 80.9% | NCI-H322M lung 98.5% | HOP-62 NSCLC 93% | NCI-H460 lung 59.4% | HOP-92 NSCLC 73.6% | NCI-H522 lung 84.2% | A549/ATCC NSCLC 61.9% | 786-0 renal 71.4% | COLO 205 colon 43.4% | DU-145 prostate 87% | K-562 leukemia 24.8% | MALME-3M melanoma 73.8% | MDA-MB-231 breast 81.6% | RXF 393 renal 72% | SF-268 CNS 86.6% | SF-295 CNS 68.2% | SF-539 CNS 75% | UACC-257 melanoma 93.1% | M14 melanoma 77.7%

Cc1cc2nc3c4cc([N+](=O)[O-])cc([N+](=O)[O-])c4n(CCN(C)C)c3nc2cc1C
inactive: NCI-H23 lung 77.7% | NCI-H226 lung 84.1% | NCI-H322M lung 72.2% | HOP-62 NSCLC 64.7% | NCI-H460 lung 65.4% | HOP-92 NSCLC 80.7% | NCI-H522 lung 70.6% | A549/ATCC NSCLC 73.5% | 786-0 renal 80.4% | COLO 205 colon 71.1% | DU-145 prostate 92.1% | K-562 leukemia 62.3% | MALME-3M melanoma 76.5% | MDA-MB-231 breast 77.2% | RXF 393 renal 58.3% | SF-268 CNS 74.1% | SF-295 CNS 62.9% | SF-539 CNS 76.5% | UACC-257 melanoma 107% | M14 melanoma 80.1%

C=COCCCCCCCCCCCCCCCCCC
inactive: NCI-H23 lung 101% | NCI-H226 lung 104% | NCI-H322M lung 137% | HOP-62 NSCLC 108% | NCI-H460 lung 107% | HOP-92 NSCLC 75.6% | NCI-H522 lung 97.5% | A549/ATCC NSCLC 79.5% | 786-0 renal 102% | COLO 205 colon 104% | DU-145 prostate 106% | K-562 leukemia 119% | MALME-3M melanoma 109% | MDA-MB-231 breast 90.4% | RXF 393 renal 119% | SF-268 CNS 101% | SF-295 CNS 118% | SF-539 CNS 96.4% | UACC-257 melanoma 92.2% | M14 melanoma 113%

CC(C)c1cc(C(=O)O)c(O)c(C(C)C)c1.CC(C)c1cc(C(=O)O)c(O)c(C(C)C)c1.[Mn]
inactive: NCI-H23 lung 110% | NCI-H226 lung 103% | NCI-H322M lung 110% | HOP-62 NSCLC 112% | NCI-H460 lung 102% | NCI-H522 lung 79.5% | A549/ATCC NSCLC 99.9% | 786-0 renal 101% | COLO 205 colon 112% | DU-145 prostate 108% | K-562 leukemia 94.8% | MALME-3M melanoma 103% | MDA-MB-231 breast 103% | RXF 393 renal 129% | SF-268 CNS 96.2% | SF-295 CNS 107% | SF-539 CNS 105% | UACC-257 melanoma 98.8% | M14 melanoma 107%
active: HOP-92 NSCLC -39.3%

C#CCn1c(C)cc(C)c(C#N)c1=O
inactive: NCI-H23 lung 107% | NCI-H226 lung 114% | NCI-H322M lung 103% | HOP-62 NSCLC 109% | NCI-H460 lung 107% | HOP-92 NSCLC 98.3% | NCI-H522 lung 103% | A549/ATCC NSCLC 104% | 786-0 renal 99.9% | COLO 205 colon 110% | DU-145 prostate 110% | K-562 leukemia 103% | MALME-3M melanoma 96.9% | MDA-MB-231 breast 101% | RXF 393 renal 124% | SF-268 CNS 98.3% | SF-295 CNS 99.7% | SF-539 CNS 97.7% | UACC-257 melanoma 103% | M14 melanoma 106%
